Compounds with a hit are over-represented: about 13% of the library has one in this group of screens.
Lassa entry inh = qHTS for Inhibitors of binding or entry into cells for Lassa Virus; Potency, µM (top dose mostly 37.9 µM), usual class: inhibitors; 1.2% of 300,000 active; AID 540256, 2011; Lassa virus pseudotype entry inhibition, cell reporter; calls by dose curve; tested in HEK293 cells; note: nearly all actives have a fitted effect of over 50% in size
Shiga inhibitor = A qHTS for Small Molecule Inhibitors of Shiga Toxin | Vero cells, Shiga toxin protein synthesis inhibition reporter | inhibition, % at 38.7 µM | 9.2% of 290,000 active | AID 2315, 2010; in the data active = inhibition mostly above about 28%, no sharp cut-off; inactive = mostly below about 43%
Marburg entry inh = qHTS for inhibitors of binding or entry into cells for Marburg Virus. Potency, µM (titrated, usually from 37.8 µM), most hits filed as inhibitors. 1.8% of 300,000 active. Marburg virus pseudotyped entry inhibition, cell reporter. AID 540276, 2011; calls by dose curve; tested in HEK293 cells
HCV inhibitor = qHTS Assay for Inhibitors of Hepatitis C Virus (HCV) | 3.4% of 340,000 active | Huh7.5.1 HCVcc-Cre infection, luciferase reporter, 44 h | Potency, µM (doses to about 41.8 µM), usual class: inhibitors; active = well fitted inhibition curve with a large enough effect; inconclusive = small, poorly fitted or top-dose-only effect, or another doubt; inactive = no such curve, though single readings can be large or run the other way
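Luciferase read-out (15 sec integration) after a 15 min room-temperature substrate step quantifies HCVcc-Cre infection. Cells, 1,000 per well, had compound added 4 h post-plating, then virus at ~0.5 moi, and were cultured 44 h.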
CHX counter = Cycloheximide Counterscreen for Small Molecule Inhibitors of Shiga Toxin; cell reporter, cycloheximide protein synthesis inhibition counterscreen; 12% of 300,000 active; max response, %; AID 2314, 2010; in the data active = max response mostly above about 13%, no sharp cut-off; inactive = mostly below about 14%; note: read at 38.3 µM for the half of the compounds with a filed dose
FMDV antiviral = High Throughput Screening for Foot and Mouth Disease Virus Antivirals. FMDV antiviral cell-based qHTS. Potency, µM (titrated, usually from 57.9 µM), usual class: inhibitors. 1.2% of 410,000 active. AID 1159524, 2015; calls by dose curve; tested in HEK293T cells; note: read-out not given here; nearly all actives have a fitted effect of over 45% in size
Hits are given with their value.

For N/C(=N\OC(=O)Cc1ccccc1)c1ccc(Br)cc1 the results were Lassa entry inh inactive, Shiga inhibitor 104.0, Marburg entry inh inconclusive, HCV inhibitor inactive, CHX counter 53.2 and FMDV antiviral inactive.
`CCN(CC)C(=O)CSc1nc2c(sc(=S)n2-c2ccccc2)c(=O)n1Cc1ccco1` gave Lassa entry inh inconclusive, Shiga inhibitor inactive, Marburg entry inh 9.2µM, HCV inhibitor 10µM, CHX counter inactive and FMDV antiviral inconclusive.
COCCNC(=O)CCc1c(C)nc2c(c(C)nn2-c2ccc(C)cc2)c1C was read as Lassa entry inh inactive, Shiga inhibitor inactive, Marburg entry inh inconclusive, HCV inhibitor inactive, CHX counter inactive and FMDV antiviral inconclusive.
Screening Cc1cc2nc(-c3ccc(SCc4ccc(C#N)cc4)nc3)[nH]c2cc1C returned Lassa entry inh inconclusive, Shiga inhibitor inactive, Marburg entry inh inactive, HCV inhibitor 11.2µM, CHX counter inactive and FMDV antiviral inconclusive.
Screening NS(=O)(=O)c1ccc(N2N=C(c3ccc(Br)cc3)CC2c2ccc(F)cc2)cc1 (stereo unspecified) returned Lassa entry inh 7.94µM, Shiga inhibitor inactive, Marburg entry inh 10µM, HCV inhibitor inconclusive, CHX counter inactive and FMDV antiviral 22.4µM.
Screening CCn1c(SCC(=O)Nc2ccc(Cl)cc2)nc2nc3c(cc2c1=O)CCCC3 returned Lassa entry inh inactive, Shiga inhibitor inactive, Marburg entry inh inactive, HCV inhibitor inconclusive, CHX counter inactive and FMDV antiviral inactive.
For Cc1nn(-c2nc3ccccc3s2)c(N)c1-c1ccccc1 the results were Lassa entry inh inactive, Shiga inhibitor 91, Marburg entry inh inactive, HCV inhibitor inconclusive and CHX counter 72.
Screening CCOC(=O)c1sc(NC(=O)c2ccc(C)s2)cc1C returned Lassa entry inh inconclusive, Shiga inhibitor 68, Marburg entry inh inactive, HCV inhibitor inconclusive, CHX counter 65 and FMDV antiviral inactive.
Cc1ccc(C2C=CC(C#N)=CN2Cc2ccccc2)cc1 (stereo unspecified) was read as FMDV antiviral inactive.
Screening CC(=O)NC(C1C(=O)CC(C)(C)CC1=O)(C(F)(F)F)C(F)(F)F returned Lassa entry inh inconclusive, Shiga inhibitor inactive, Marburg entry inh inactive, HCV inhibitor inactive, CHX counter inactive and FMDV antiviral inactive.
COC(=O)c1ccc2nc(NC(=O)CCS(=O)(=O)c3ccccc3)sc2c1 was read as Lassa entry inh inactive, Shiga inhibitor inactive, Marburg entry inh inconclusive, HCV inhibitor inactive, CHX counter inactive and FMDV antiviral inactive.
`Cc1cn2c(=O)cc(COC(=O)c3ccc(NC(=O)COc4ccccc4F)cc3)nc2s1` gave Lassa entry inh inactive and FMDV antiviral inactive.
Screening COc1ccc(NC(=O)Nc2cccnc2)cc1 returned Lassa entry inh inactive, Shiga inhibitor 43.7, Marburg entry inh inactive, HCV inhibitor inactive, CHX counter 22.7 and FMDV antiviral inactive.
Screening CC/C(O)=C1\C(=O)CCCC1=NCCc1c(C)[nH]c2ccc(C)cc12 returned Shiga inhibitor inactive, HCV inhibitor inactive, CHX counter inactive and FMDV antiviral inactive.
Screening C#CCNC(=O)c1ccc(OCc2ccccc2)cc1Cl returned Lassa entry inh inactive, Shiga inhibitor 58, Marburg entry inh inactive, HCV inhibitor inactive, CHX counter inactive and FMDV antiviral inactive.
`COc1cc(C(=O)NNC(=O)c2ccoc2C)cc(OC)c1OC` gave Shiga inhibitor inactive, HCV inhibitor inactive, CHX counter inactive and FMDV antiviral inactive.
Clc1ccc(OCCN2CCCCC2)cc1Cl was read as Lassa entry inh inactive, Shiga inhibitor inactive, Marburg entry inh inconclusive, HCV inhibitor inactive, CHX counter inactive and FMDV antiviral inactive.
Screening CCn1c(SCC(=O)Nc2ccc(C(C)=O)cc2)nc2nc3c(cc2c1=O)CCCC3 returned Lassa entry inh inactive, Shiga inhibitor 46, Marburg entry inh inactive, HCV inhibitor inconclusive, CHX counter 26 and FMDV antiviral inactive.
O=C(/C=C/c1ccccc1)Nc1ccc(N2CCCCC2)cc1 was read as Lassa entry inh inactive, Shiga inhibitor inactive, Marburg entry inh inactive, HCV inhibitor inactive, CHX counter 26.3 and FMDV antiviral inactive.
Cn1c(N2CCN(c3ccccn3)CC2)nc2c1c(=O)n(Cc1ccccc1Cl)c(=O)n2C was read as Lassa entry inh inactive, Marburg entry inh inactive, HCV inhibitor inactive and FMDV antiviral inactive.
Screening CNc1c([N+](=O)[O-])cnn1-c1ccccc1Cl returned Lassa entry inh inactive, Shiga inhibitor inactive, Marburg entry inh inactive, HCV inhibitor inactive, CHX counter 15 and FMDV antiviral inactive.
CCOC(=O)c1ccc(N2C(=O)c3n[nH]c(-c4ccco4)c3C2c2cccc(O)c2)cc1 (stereo unspecified) was read as Lassa entry inh inconclusive, Marburg entry inh inconclusive and FMDV antiviral 25.1µM.
Screening O=C(Nc1nc(-c2ccco2)cs1)c1ccccc1 returned Lassa entry inh inconclusive, Shiga inhibitor inactive, Marburg entry inh inactive, HCV inhibitor inactive, CHX counter 32 and FMDV antiviral inactive.
`C[C@H](NC(=O)c1nc[nH]c1C(=O)N[C@@H](C)c1ccccc1)c1ccccc1` gave HCV inhibitor inconclusive and FMDV antiviral inactive.
`CCOC(=O)N/N=C(\C)c1ccc(Oc2ncccn2)cc1` gave Shiga inhibitor inactive, HCV inhibitor inactive, CHX counter inactive and FMDV antiviral inactive.
`C(=NN1CCCCCC1)c1c[nH]c2ccccc12` gave Lassa entry inh inactive, Marburg entry inh inactive, HCV inhibitor inactive and FMDV antiviral inactive.
`O=C(NC(=S)Nc1ccc([N+](=O)[O-])cc1)c1ccco1` gave FMDV antiviral inactive.
`O=C(Nc1ccc([N+](=O)[O-])cc1)Nc1ccon1` gave Lassa entry inh inactive, Shiga inhibitor inactive, Marburg entry inh inconclusive, HCV inhibitor inactive, CHX counter inactive and FMDV antiviral inactive.
`COc1ccc(Cl)c2sc(N3CCN(C(=O)c4ccco4)CC3)nc12` gave Lassa entry inh inactive, Marburg entry inh inactive, HCV inhibitor inconclusive and FMDV antiviral inactive.
Screening Cc1c(Cl)cnc(NC(=O)CSc2n[nH]c(N)n2)c1Cl returned HCV inhibitor inactive and FMDV antiviral inactive.
Screening O=C(CSCc1c(F)cccc1F)Nc1ccccc1 returned Lassa entry inh inactive, Shiga inhibitor 116, Marburg entry inh inconclusive, HCV inhibitor inactive, CHX counter 54 and FMDV antiviral inactive.
Screening C[C@@H](c1ccccc1)N1C[C@H]2CCCN2c2cc(Br)ccc2S1(=O)=O returned Lassa entry inh inconclusive, HCV inhibitor 11µM and FMDV antiviral inactive.
For CC(=O)N/C(=C\c1ccccc1)C(=O)Nc1ccc(O)cc1 the results were Lassa entry inh inactive, Shiga inhibitor inactive, Marburg entry inh inactive, HCV inhibitor inactive, CHX counter inactive and FMDV antiviral inactive.

Compound activity from PubChem.
